Results from PubChem BioAssay.
Values without a mark were called inactive. The rule behind the calls is not given here.

Target: Pantothenate synthetase (Mycobacterium tuberculosis (strain ATCC 25618 / H37Rv)) (UniProt P9WIL5)
Test: Coupled enzyme confirmation of inhibitors against recombinant Mtb PanC (AID 375);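 note: 0% = full reaction with vehicle and 100% = no enzyme background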
Conditions: coupled enzyme assay; at 10 µM, stronger effect = higher value

Sequence of Pantothenate synthetase (Mycobacterium tuberculosis (strain ATCC 25618 / H37Rv)) (P9WIL5 whole entry, looked up): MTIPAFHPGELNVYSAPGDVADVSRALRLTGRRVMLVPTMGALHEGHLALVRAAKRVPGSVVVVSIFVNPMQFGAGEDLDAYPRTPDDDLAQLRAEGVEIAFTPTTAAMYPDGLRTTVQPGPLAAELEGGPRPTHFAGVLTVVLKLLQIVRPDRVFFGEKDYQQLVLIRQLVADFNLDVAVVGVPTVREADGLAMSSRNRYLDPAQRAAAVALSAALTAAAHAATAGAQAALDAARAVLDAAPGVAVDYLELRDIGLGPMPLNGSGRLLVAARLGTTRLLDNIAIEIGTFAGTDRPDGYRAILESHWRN

**Q.** How did the inhibition turn out when CCN(CC)C(c1ccc(C)cc1)c1nnnn1C1CCCCC1 (stereo not drawn) was run?
**A.** 0%

**Q.** Which inhibition does the source give for Cc1ccc(OCCN2CCN(C(=O)CCC(=O)Nc3nnc(C)s3)CC2)cc1 here?
**A.** 1%

**Q.** How did the inhibition turn out when CC1CCN(CCCNC(=O)c2cn(C)c3ccc(S(=O)(=O)N4CCCC4)cc3c2=O)CC1 was run?
**A.** 0%

**Q.** CCOC(=O)c1c(C)[nH]c(C=Nc2ccccc2)c1O was tested. Which inhibition did it give?
**A.** 0%

**Q.** With COc1ccc(CN2C(=O)C(O)(CC(=O)c3c(C)n[nH]c3C)c3ccccc32)cc1OC (stereo not drawn) as the molecule, how does the inhibition read?
**A.** 0%

**Q.** Which inhibition does the source give for Cc1cc2ncn(C(=O)c3c(-c4ccccc4)noc3C)c2cc1C here?
**A.** 5%

**Q.** Which inhibition does the source give for CCN(c1ccccc1)S(=O)(=O)c1ccc(F)cc1C here?
**A.** 1%

**Q.** For CC1(C)S[C@@H]2[C@H](NC(=O)[C@H](C(=O)O)c3ccsc3)C(=O)N2[C@H]1C(=O)O, which inhibition is on record?
**A.** 5%

**Q.** With Cc1c(Cl)cccc1NC(=O)CCN1CCCCCC1 as the molecule, how does the inhibition read?
**A.** 0%

**Q.** How did the inhibition turn out when CC(C)(O)C1=NOC(c2ccccc2)C1 (stereo not drawn) was run?
**A.** 0%

**Q.** Which inhibition does the source give for COC(=O)Cn1c(=O)c2c(nc(Br)n2CC(=O)OC)n(C)c1=O here?
**A.** 0%

**Q.** For CCOC(=O)c1ccc(-c2c(C(=O)OCC)oc3cc(O)c(CC)cc3c2=O)o1, which inhibition is on record?
**A.** 3%

**Q.** How did the inhibition turn out when COc1ccc(N=C2C(=O)Nc3ccccc32)cc1 was run?
**A.** 0%

**Q.** With O=C(O)c1ccc(COc2ccc(Cl)cc2)o1 as the molecule, how does the inhibition read?
**A.** 0%

**Q.** Which inhibition does the source give for N#CC(C(=O)CCN1C(=O)C2CC=CCC2C1=O)c1nc2ccccc2[nH]1 (stereo not drawn) here?
**A.** 0%

**Q.** For CCn1cc(C(=O)NCc2ccco2)c(=O)c2cc(F)c(N3CCN(C(=O)c4ccco4)CC3)cc21, which inhibition is on record?
**A.** 0%

**Q.** Which inhibition does the source give for CSCCC(NC(=O)CCN1C(=O)c2ccccc2C1=O)C(=O)O (stereo not drawn) here?
**A.** 0%

**Q.** Which inhibition does the source give for COc1ccc(CNC(=O)CCc2nc(-c3ccccc3F)no2)c(OC)c1 here?
**A.** 0%

**Q.** How did the inhibition turn out when Cn1c(SCc2c(F)cccc2Cl)nnc1-c1cccs1 was run?
**A.** 0%

**Q.** Which inhibition does the source give for CCC(=O)Nc1ccc(NC(=O)c2ccccn2)cn1 here?
**A.** 0%

**Q.** COc1ccc(S(=O)(=O)NC2CCCCC2)c(C)c1C was tested. Which inhibition did it give?
**A.** 4%

**Q.** How did the inhibition turn out when CCSc1nc(C)nc2c1oc1ccccc12 was run?
**A.** 0%

**Q.** With O=C(CSCc1ccc(F)cc1)NC1CCCC1 as the molecule, how does the inhibition read?
**A.** 0%
